# Source: PubChem BioAssay (EPA / NIEHS)
# Records with an inconclusive call do not appear. Calls of active or inactive are those of the source. The calls were made as follows, unless noted: active = hit-call score of the fitted dose curve at least 0.9, where 1 is the maximum; inactive = score below 0.9.
# How the values were obtained:
# [1] = CCTE_Harrill_HTTr_Apoptosis_MCF7: CCTE's 6-hour Apoptosis Assessment for the High-Throughput Transcriptomics (HTTr) Platform, in MCF-7 cells cultured in DMEM + 10% fetal bovine serum, Harrill Lab (AID 2284011)
# How it was run: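 Cells are dosed with test chemicals at eight concentrations and imaged 6 hours later for caspase-3/7 activity using a green fluorogenic detection reagent. Activity is fitted in both directions against DMSO controls.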
# [2] = CCTE_Harrill_HTTr_CellCount_MCF7: CCTE's Cell Proliferation Assessment for the High-Throughput Transcriptomics (HTTr) Platform, Harrill Lab (AID 2284012; active = hit-call score of the fitted dose curve at least 0.9, where 1 is the maximum;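 also: cells exposed to compound for six hours; intended direction is loss of nuclei count meaning fewer cells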)
# How it was run: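 MCF7 cells exposed 6 hours to an eight-point dilution series; Hoechst-stained nuclei counted by high-content imaging. Bidirectional curve fitting against DMSO baseline.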
# [3] = CCTE_Shafer_MEA_acute_burst_number: CCTE's Neural Acute Assay for Single-Electrode Bursts, Shafer Lab (AID 2284013)
# How it was run: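 Spontaneous network activity of primary rat cortical neurons was recorded extracellularly on microelectrode arrays at 37 C, with 40-min periods before and during exposure to 0.03-40 uM compound on DIV 13 or 15.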
# [4] = CCTE_Shafer_MEA_acute_burst_duration_mean: CCTE's Neural Acute Assay for Mean Burst Duration, Shafer Lab (AID 2284014);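 also: hits are decreases in mean burst duration relative to DMSO controls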
# How it was run: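 Read-out is the per-well percent change in mean burst duration (first to last spike within a single-electrode burst) between 40-min recordings before and after compound. Cultures were primary rat cortical neurons on MEAs, dosed at 0.03-40 uM on DIV 13 or 15.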
# [5] = CCTE_Shafer_MEA_acute_per_burst_spike_number_mean: CCTE's Neural Acute Assay for Average Number of Spikes Per Burst, Shafer Lab (AID 2284015);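 also: hits are decreases in mean spikes per burst versus baseline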
# How it was run: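 Rat primary cortical neurons on 48-well MEAs (DIV 13 or 15) were treated with 0.03-40 uM compound at 37 C. Mean spikes per burst over 40 min were recorded before and after exposure and expressed as percent change from baseline, relative to DMSO.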
# [6] = CCTE_Shafer_MEA_acute_interburst_interval_mean: CCTE's Neural Acute Assay for Mean Interburst Interval, Shafer Lab (AID 2284016);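 also: percent change of mean interburst interval versus each well's own pre-dose baseline; curves fitted for decrease in interburst interval relative to DMSO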
# How it was run: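 Rat primary cortical neurons on 48-well MEAs at DIV 13 or 15 were exposed acutely to 0.03-40 uM. Spikes detected at 8x rms noise, 37 C. Mean interburst interval from 40 min recordings expressed as percent change from 40 min pre-treatment baseline.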
# [7] = CCTE_Shafer_MEA_acute_burst_percentage_mean: CCTE's Neural Acute Assay for Percentage of Spikes in a Burst, Shafer Lab (AID 2284017);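 as to AC50: curve fitted for loss of signal so potency reflects decreased burst percentage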
# How it was run: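 Primary rat cortical neurons on 48-well MEA plates, treated on DIV 13 or 15 at 0.03-40 uM. Spikes detected at 8x rms noise at 37C; percent change from 40-min baseline to 40-min post-dose recording, fitted versus DMSO.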
# [8] = CCTE_Shafer_MEA_acute_burst_percentage_std: CCTE's Neural Acute Assay for Standard Deviation of Burst Percentage, Shafer Lab (AID 2284018);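 also: fitted in the negative direction so actives lower burst percentage SD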
# How it was run: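 Value is percent change from baseline in the across-electrode SD of spikes-in-bursts percentage, wells with >/= 10 active electrodes. Acute 40-min exposure to 0.03-40 uM on DIV 13 or 15 rat cortical cultures, recorded at 37 C after 40-min baseline.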
# [9] = CCTE_Shafer_MEA_acute_per_network_burst_spike_number_mean: CCTE's Neural Acute Assay for Average Number of Spikes in a Network Burst, Shafer Lab (AID 2284019);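 as to AC50: curve fitted for loss of signal so actives reduce spikes per network burst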
# How it was run: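 Read-out is mean spike count per network burst, taken as percent change between a 40-min pre-exposure and a 40-min post-exposure recording per well. Rat primary cortical neurons on MEAs at 37 C, DIV 13 or 15; compounds at 0.03-40 uM.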
# [10] = CCTE_Shafer_MEA_acute_per_network_burst_spike_number_std: CCTE's Neural Acute Assay for Standard Deviation of Number of Spikes in a Network Burst, Shafer Lab (AID 2284020);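 also: fitted for decrease in spike-number SD versus DMSO so actives lower it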
# How it was run: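 Spontaneous network activity of primary rat cortical neurons is recorded extracellularly before and after a 40-min compound exposure (0.03-40 uM) at 37 C. The endpoint is the well's percent change in burst spike-number SD.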
# [11] = CCTE_Shafer_MEA_acute_per_network_burst_electrodes_number_mean: CCTE's Neural Acute Assay for Mean Number of Electrodes in a Network Burst, Shafer Lab (AID 2284021);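 also: curves fitted for decreases only so hits reduce electrodes per burst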
# How it was run: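 Cultures of rat cortex neurons were exposed on DIV 13 or 15 to compounds at 0.03-40 uM in at least three wells each. Activity over 40 min before and 40 min after exposure at 37 C gave the percent change in electrodes per network burst.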
# [12] = CCTE_Shafer_MEA_acute_network_burst_percentage: CCTE's Neural Acute Assay for Percentage of Network Bursts, Shafer Lab (AID 2284022);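 also: curves fitted for loss so actives lower network burst percentage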
# How it was run: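 Cortical neurons from rat were grown over microelectrode arrays and used on day 13 or 15 in vitro. Wells with at least 10 active electrodes received test chemical at 0.03-40 uM. Activity during 40 min of exposure was compared with the preceding 40-min baseline.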
# [13] = CCTE_Shafer_MEA_acute_synchrony_index: CCTE's Neural Acute Assay for Synchrony, Shafer Lab (AID 2284027);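 also: network synchrony index of spontaneous spiking in primary rat cortical neurons on MEAs; fitted for loss of signal so actives lower synchrony relative to DMSO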
# How it was run: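 Primary rat cortical neurons on 48-well MEAs, dosed at 0.03–40 uM on DIV 13 or 15. Spikes are recorded for 40 min at 37C before and after exposure, and synchrony index (0–1) is expressed as percent change from baseline per well.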
# [14] = molecular target: Estrogen receptor (Homo sapiens) (UniProt P03372); test: CCTE_Deisenroth_AIME_96WELL_LUC_Active: CCTE's 96-well Estrogen Receptor Transactivation Assay with AIME metabolic competence (ERTA luciferase; metabolism positive), Deisenroth Lab (AID 2284023; active = hit-call score of the fitted dose curve at least 0.9, where 1 is the maximum)
# Chain of Estrogen receptor (Homo sapiens) (P03372 whole entry, looked up): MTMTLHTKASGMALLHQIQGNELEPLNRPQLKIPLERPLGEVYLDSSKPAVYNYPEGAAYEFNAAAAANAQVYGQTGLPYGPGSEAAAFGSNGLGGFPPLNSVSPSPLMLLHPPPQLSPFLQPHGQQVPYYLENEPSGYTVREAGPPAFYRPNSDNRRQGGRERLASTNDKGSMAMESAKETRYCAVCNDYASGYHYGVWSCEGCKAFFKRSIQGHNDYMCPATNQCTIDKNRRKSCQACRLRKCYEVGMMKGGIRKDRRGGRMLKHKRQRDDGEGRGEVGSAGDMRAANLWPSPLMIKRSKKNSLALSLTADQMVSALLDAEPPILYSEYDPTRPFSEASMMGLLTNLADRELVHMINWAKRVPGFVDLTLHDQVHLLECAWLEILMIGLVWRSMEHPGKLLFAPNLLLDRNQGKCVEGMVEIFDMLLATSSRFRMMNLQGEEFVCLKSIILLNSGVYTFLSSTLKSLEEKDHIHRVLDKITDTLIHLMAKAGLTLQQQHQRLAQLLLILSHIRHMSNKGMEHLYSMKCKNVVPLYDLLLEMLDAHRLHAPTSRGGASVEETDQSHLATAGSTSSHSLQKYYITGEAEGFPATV
# How it was run: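 Chemicals pre-incubated 2 h with alginate-immobilized phenobarbital/beta-naphthoflavone-induced male Sprague Dawley rat liver S9, then medium transferred to VM7Luc4E2 cells for 24 h luciferase read-out. 10-point series 0.002 - 200 uM; fitted relative to 17beta-estradiol.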
# [15] = molecular target: Estrogen receptor (Homo sapiens) (UniProt P03372); test: CCTE_Deisenroth_AIME_96WELL_LUC_Inactive: CCTE's 96-well Estrogen Receptor Transactivation Assay without AIME metabolic competence (ERTA luciferase; metabolism negative), Deisenroth Lab (AID 2284025; active = hit-call score of the fitted dose curve at least 0.9, where 1 is the maximum)
# How it was run: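 VM7Luc4E2 breast cells, luciferase read 24 h after dosing with medium pre-incubated 2 h on alginate-water lids (metabolism negative). 10-point series 0.002–200 uM, single technical replicate, n≥4; fit relative to 17beta-estradiol.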
# [16] = CCTE_Deisenroth_AIME_96WELL_CTox_Active: Cytotoxicity Assessment (CTOX) in CCTE's 96-well Estrogen Receptor Transactivation Assay with AIME metabolic competence (metabolism positive), Deisenroth Lab (AID 2284028; active = hit-call score of the fitted dose curve at least 0.9, where 1 is the maximum)
# How it was run: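 Chemicals (0.002–200 uM) were first incubated 2 h with alginate-immobilized phenobarbital/beta-naphthoflavone-induced male rat liver S9; conditioned medium then went onto VM7Luc4E2 cells for 24 h, with viability read by protease-substrate fluorescence, fitted bidirectionally.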
# [17] = CCTE_Deisenroth_AIME_96WELL_CTox_Inactive: Cytotoxicity Assessment (CTOX) in CCTE's 96-well Estrogen Receptor Transactivation Assay without AIME metabolic competence (metabolism negative), Deisenroth Lab (AID 2284029; active = hit-call score of the fitted dose curve at least 0.9, where 1 is the maximum)
# How it was run: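 Chemicals (0.002 - 200 uM, 10 points) incubated 2 h with alginate-water microspheres (no S9), then medium moved onto VM7Luc4E2 cells for 24 h. Viability by protease-substrate cleavage to fluorescent probe; bidirectional fitting.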
structure (smiles),measurement,setting,value
CCCC[C@H]1CN(CC2CCOCC2)C(=O)OC12CCN(C1(C)CCN(C(=O)c3c(C)ncnc3C)CC1)CC2,outcome,[1],inactive
same,outcome,[2],inactive
CC(=O)O,outcome,[1],inactive
same,outcome,[2],inactive
CC(=O)OCC(COC(C)=O)OC(C)=O,outcome,[1],inactive
Cc1occc(=O)c1O,outcome,[1],inactive
CO[C@@H]1COCC[C@@H]1N[C@@H]1CC[C@@](C(=O)N2CCc3ncc(C(F)(F)F)cc3C2)(C(C)C)C1,outcome,[1],inactive
CCCCC(CC)COC(=O)CCCCCCCC(=O)OCC(CC)CCCC (configuration not stated),outcome,[1],inactive
C=CCc1ccc(OC)c(OC)c1,outcome,[1],inactive
same,outcome,[2],inactive
CCCCOC(=O)CCCCC(=O)OCCCC,outcome,[1],inactive
same,outcome,[2],inactive
CCCCCCCCCCCCCCOS(=O)(=O)O,outcome,[1],inactive
O=C(O)c1cccnc1,outcome,[1],inactive
same,outcome,[2],inactive
Nc1nc(Cl)nc2c1ncn2[C@H]1C[C@H](O)[C@@H](CO)O1,outcome,[1],inactive
same,outcome,[2],inactive
Nc1nc(=S)c2[nH]cnc2[nH]1,outcome,[1],inactive
same,outcome,[2],inactive
same,outcome,[3],inactive
same,outcome,[4],inactive
same,AC50,[5],20 µM (active)
same,outcome,[6],inactive
same,AC50,[7],5.71 µM (active)
same,outcome,[8],inactive
same,AC50,[9],17.1 µM (active)
same,outcome,[10],inactive
same,outcome,[11],inactive
same,outcome,[12],inactive
same,AC50,[13],3.98 µM (active)
CCCCc1nc2cccnc2n1Cc1ccc(-c2ccccc2-c2nnn[nH]2)cc1,outcome,[1],inactive
COC(=O)CCCC(=O)OC,outcome,[1],inactive
CC(=O)S[C@H](C(=O)N[C@H]1Cc2ccccc2[C@H]2CCC[C@@H](C(=O)O)N2C1=O)C(C)C,outcome,[1],inactive
same,outcome,[2],inactive
Oc1ccc(O)cc1,outcome,[1],inactive
same,outcome,[2],inactive
same,outcome,[3],inactive
same,outcome,[4],inactive
same,outcome,[5],inactive
same,AC50,[6],20 µM (active)
same,outcome,[7],inactive
same,outcome,[8],inactive
same,outcome,[9],inactive
same,outcome,[10],inactive
same,outcome,[11],inactive
same,outcome,[12],inactive
same,AC50,[14],50.2 µM (active)
same,AC50,[15],71.8 µM (active)
same,outcome,[13],inactive
same,outcome,[16],inactive
same,outcome,[17],inactive
CCC(C)N(C)C(=O)c1cc2ccccc2c(-c2ccccc2Cl)n1 (configuration not stated),outcome,[1],inactive
same,outcome,[2],inactive
CCCCCCCCCC[N+](C)(C)[O-],outcome,[1],inactive
same,outcome,[2],inactive
Cc1cn([C@H]2C=C[C@@H](CO)O2)c(=O)[nH]c1=O,outcome,[1],inactive
same,outcome,[2],inactive
O=C1O[C@H]([C@H](O)CO)C(O)=C1O,outcome,[1],inactive
C/C=C/C=C/C(=O)O,outcome,[1],inactive
same,outcome,[2],inactive
O=Cc1ccccc1C=O,outcome,[1],inactive
same,outcome,[2],inactive
CC(COCC(C)OC(=O)c1ccccc1)OC(=O)c1ccccc1 (configuration not stated),outcome,[1],inactive
O=NO,outcome,[1],inactive
same,outcome,[2],inactive
CC(C)c1cccc(C(C)C)c1NC(=O)NS(=O)(=O)c1cc(C(C)(C)O)co1,outcome,[1],inactive
same,outcome,[2],inactive
CC(=O)[C@@]1(O)CC[C@H]2[C@@H]3CCC4=CC(=O)CC[C@]4(C)[C@H]3CC[C@@]21C,outcome,[1],inactive
same,outcome,[2],inactive
Cc1cc(SC2=C(O)C[C@@](CCc3ccc(N)cc3)(C(C)C)OC2=O)c(C(C)(C)C)cc1CO,outcome,[1],inactive
same,outcome,[2],inactive
same,AC50,[3],20 µM (active)
same,outcome,[4],inactive
same,outcome,[5],inactive
same,outcome,[6],inactive
same,outcome,[7],inactive
same,outcome,[8],inactive
same,outcome,[9],inactive
same,outcome,[10],inactive
same,outcome,[11],inactive
same,outcome,[12],inactive
same,outcome,[13],inactive
